Like-named read-outs stand apart in the source and are kept apart here.
What was measured:
CDC2L2 = conditions: concentration: 1 μM, replicates: in singlicate; n = 1
CDC2L5 = test system: T1, CDC2L5; conditions: n = 1
T1 construct: gene CDK13

CDK11 = test system: T2, CDK11; conditions: concentration: 1 μM, replicates: in singlicate; n = 1
T2 construct: gene CDK19

CDK2 = conditions: concentration: 1 μM, replicates: in singlicate; n = 1
CDK3 = conditions: concentration: 1 μM, replicates: in singlicate; n = 1
CDK4-cyclinD1 = conditions: n = 1
CDK4-cyclinD3 = conditions: n = 1
CDK4 = conditions: n = 1
CDK5 = conditions: concentration: 1 μM, replicates: in singlicate; n = 1
CDK7 = conditions: concentration: 1 μM, replicates: in singlicate; n = 1
[1] = concentration: 1 μM, replicates: in singlicate
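Further: KINOMEscan kinase panel screen.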

Row | Structure (SMILES) | %Inh (CDC2L2) [%] | %Inh (CDC2L5; [1]) [%] | %Inh (CDK11) [%] | %Inh (CDK2) [%] | %Inh (CDK3) [%] | %Inh (CDK4-cyclinD1; [1]) [%] | %Inh (CDK4-cyclinD3; [1]) [%] | %Inh (CDK4; [1]) [%] | %Inh (CDK5) [%] | %Inh (CDK7) [%] | %Inh (CDC2L5; 1 µM) [%] | %Inh (CDK4-cyclinD1; 1 µM) [%] | %Inh (CDK4-cyclinD3; 1 µM) [%] | %Inh (CDK4; 1 µM) [%]
1 | N#CC1(c2cccc(C(=O)Nc3cccc(Oc4ccc5nc(NC(=O)C6CC6)sc5n4)c3)c2)CC1 | 0 | 6 | 24 | 0 | 0 | 15 | 1 | 0 | 0 | 12 | – | – | – | –
2 | COc1ccc(NC(=O)c2ccoc2)cc1-c1ccc(C(=O)NCC2CC2)cc1 [GW810437] | 6 | 16 | 11 | 0 | 2 | 0 | 0 | 15 | 0 | 26 | – | – | – | –
3 | Fc1cc(Cl)ccc1Nc1ccnc2cc(-c3ccc(CN4CCOCC4)o3)ccc12 [GW560109] | 0 | 0 | 0 | 0 | 18 | 0 | 0 | 0 | 0 | 0 | – | – | – | –
4 | O=C(Nc1n[nH]c2nc(-c3cccc(O)c3)ccc12)C1CC1 [SB-711805] | 0 | 46 | 0 | 38 | 49 | 20 | 25 | 15 | 0 | 23 | – | – | – | –
5 | Nc1ncc(-c2cn[nH]c2)c2scc(-c3ccc4c(c3)CCN4C(=O)Cc3ccccc3)c12 [GSK2593067] | 0 | 0 | 23 | 0 | 2 | 0 | 0 | 0 | 0 | 0 | – | – | – | –
6 | COc1ccc(C)c(Nc2ccnc(Nc3ccc(-c4cnc[nH]4)cc3)n2)c1.Cl [GW784041] | 16 | 0 | 2 | 0 | 3 | 0 | 0 | 0 | 0 | 0 | – | – | – | –
7 | Cn1cc(-c2cnc(N)c3c(-c4ccc5c(c4)CCN5C(=O)Cc4ccccc4)csc23)cn1 [GSK2593074] | 1 | – | 18 | 0 | 1 | – | – | – | 2 | 19 | 0 | 0 | 0 | 0
8 | COc1cccc2c(-c3ccncc3)c(-c3ccc(F)cc3)nn12 [GW468513] | 4 | 0 | 8 | 4 | 6 | 27 | 0 | 0 | 0 | 0 | – | – | – | –
9 | CC(C)c1nc(-c2ccc(F)c(NS(=O)(=O)c3c(F)cccc3F)c2)c(-c2ccnc(Nc3ccc(N4CCOCC4)nc3)n2)s1 [GSK1804250] | 0 | 0 | 2 | 95.5 | 35 | 26 | 0 | 87 | 51 | 10 | – | – | – | –
10 | COc1cccc(NC(=O)NCCNc2ccnc(Nc3ccc(F)cc3)n2)c1 [GSK1379879] | 27 | 0 | 22 | 0 | 0 | 9 | 1 | 0 | 0 | 0 | – | – | – | –
11 | O=C(O)C(F)(F)F.O=c1[nH]ccc2nc(N[C@@H]3CCNC3)nc(Nc3ccc4c(c3)S(=O)(=O)CC4)c12 [GSK2181306] | 0 | 0 | 0 | 62 | 53 | 90.6 | 69 | 50 | 76 | 85 | – | – | – | –
12 | Cc1ccc(NC(=O)c2ccc(Cl)c(Cl)c2)cc1-c1ccc(C(=O)Nc2ccncc2)cc1 [GSK1398460] | 14 | 0 | 13 | 0 | 5 | 0 | 0 | 0 | 0 | 0 | – | – | – | –
13 | CN(c1ccc(NC(=O)Nc2cccc(Cl)c2)cc1)c1ccnc(N)n1.Cl [GW830707] | 12 | 43 | 77 | 9 | 0 | 57 | 0 | 4 | 5 | 24 | – | – | – | –
14 | Cl.Cl.NCC(NC(=O)c1cc(-c2cccnc2)c(-c2ccnc3[nH]ccc23)s1)c1ccccc1 (stereo not drawn) [GSK1323434] | 9 | 0 | 8 | 3 | 26 | 39 | 0 | 79 | 0 | 50 | – | – | – | –
15 | CCn1cnc2c(NCc3ccccc3)ncnc21 [SKF-96418] | 0 | 10 | 0 | 0 | 0 | 0 | 0 | 8 | 0 | 0 | – | – | – | –
16 | Cn1cc(-c2ccc3c(c2)CCN3C(=O)Cc2cc(F)cc(C(F)(F)F)c2)c2c(N)ncnc21 [GSK2635225] | 24 | 0 | 95.2 | 6 | 4 | 0 | 0 | 32 | 0 | 11 | – | – | – | –
17 | Fc1cc(Cl)ccc1Nc1ccnc2cc(-c3ccc(CN4CCSCC4)o3)ccc12 [GW560106] | 0 | 0 | 1 | 0 | 0 | 35 | 0 | 53 | 0 | 0 | – | – | – | –

Row | Structure (SMILES) | %Inh (CDC2L2) [%] | %Inh (CDC2L5; [1]) [%] | %Inh (CDK11) [%] | %Inh (CDK2) [%] | %Inh (CDK3) [%] | %Inh (CDK4-cyclinD1; [1]) [%] | %Inh (CDK4-cyclinD3; [1]) [%] | %Inh (CDK4; [1]) [%] | %Inh (CDK5) [%] | %Inh (CDK7) [%] | %Inh (CDC2L5; 1 µM) [%] | %Inh (CDK4-cyclinD1; 1 µM) [%] | %Inh (CDK4-cyclinD3; 1 µM) [%] | %Inh (CDK4; 1 µM) [%]
18 | CNc1nccc(-c2ccc3c(N)n[nH]c3c2)n1 [GSK2206003] | 17 | 0 | 0 | 23 | 19 | 7 | 0 | 31 | 0 | 23 | – | – | – | –
19 | Cc1ccccc1CC(=O)N1CCc2cc(-c3cn(C)c4ncnc(N)c34)ccc21 [GSK2603346] | 3 | 0 | 81 | 6 | 2 | 0 | 0 | 29 | 0 | 0 | – | – | – | –
20 | CN(C)CCNS(=O)(=O)c1ccc(-c2ccnc3[nH]ccc23)cc1 [GSK977620] | 0 | 0 | 5 | 0 | 0 | 0 | 0 | 11 | 0 | 45 | – | – | – | –
21 | COc1cc(Nc2nccc(N3CCC(NS(=O)(=O)c4ccc(NC(C)=O)cc4)CC3)n2)cc(OC)c1OC [GSK1379825] | 0 | 0 | 0 | 0 | 7 | 16 | 0 | 0 | 0 | 0 | – | – | – | –
22 | COc1cccc(CC(=O)N2CCc3cc(-c4cn(C)c5ncnc(N)c45)ccc32)c1 [GSK2608899] | 8 | 0 | 98.4 | 18 | 12 | 0 | 0 | 25 | 6 | 4 | – | – | – | –
23 | Cc1ccc(O)cc1Nc1ccnc2ccc(C(C)(C)C)cc12 [GW856805] | 15 | 36 | 21 | 7 | 0 | 12 | 24 | 25 | 0 | 42 | – | – | – | –
24 | Nc1ncnc2scc(-c3ccc(NC(=O)Cc4cc(F)ccc4F)cc3)c12.O=C(O)C(F)(F)F [SB-731254-M] | 36 | 0 | 99 | 0 | 0 | 0 | 11 | 0 | 2 | 0 | – | – | – | –
25 | c1ccc(Oc2ccc(Nc3ccnc4cc(-c5ccc(CN6CCCCC6)o5)ccc34)cc2)nc1 [GW567143] | 9 | 0 | 0 | 0 | 7 | 0 | 0 | 18 | 0 | 45 | – | – | – | –
26 | O=C(Nc1c(F)cccc1F)c1cc(C(=O)c2ccccc2F)c[nH]1 [GSK1326180] | 0 | 0 | 6 | 0 | 16 | 33 | 0 | 14 | 0 | 0 | – | – | – | –
27 | Cc1cccc(Nc2nc(NCCN)ncc2C(N)=O)c1 [GSK1292139] | 18 | 0 | 0 | 0 | 5 | 0 | 6 | 35 | 0 | 24 | – | – | – | –
28 | COc1cc(Nc2ccnc3cc(-c4ccncc4)ccc23)cc(OC)c1OC.Cl [GW494610] | 0 | 0 | 2 | 1 | 1 | 39 | 0 | 27 | 0 | 0 | – | – | – | –
29 | CCn1c(-c2nonc2N)nc2c(-c3ccccc3)ncc(OCCCN)c21.O=C(O)C(F)(F)F.O=C(O)C(F)(F)F [GSK260205] | 0 | 0 | 0 | 0 | 0 | 0 | 0 | 0 | 0 | 0 | – | – | – | –
30 | COc1ccc(C2=C(Nc3cccc(O)c3)C(=O)NC2=O)cc1 [SB-390766] | 0 | 0 | 93.8 | 98.3 | 42 | 20 | 9 | 35 | 0 | 0 | – | – | – | –
31 | O=C(Nc1n[nH]c2nc(-c3ccccc3)ccc12)C1CC1 [SB-708999] | 0 | 27 | 0 | 45 | 35 | 61 | 0 | 12 | 2 | 10 | – | – | – | –
32 | CC(C)c1nc(-c2cccc(NS(=O)(=O)c3c(F)cccc3F)c2)c(-c2ccnc(Nc3ccc(N4CCOCC4)nc3)n2)s1.Cl [GSK1723980] | 0 | 79 | 0 | 99.1 | 99.7 | 96.2 | 56 | 94.4 | 98.9 | 62 | – | – | – | –
33 | CSc1ccc(NC2=C(c3ccc(Cl)cc3)C(=O)NC2=O)cc1 [SB-317658] | 2 | 0 | 0 | 6 | 18 | 0 | 0 | 12 | 28 | 36 | – | – | – | –

Reference: paper PMC5540273 (PLoS ONE, 2017)
